Most compounds without a hit are left out; they make up all but 4.6% or so of the library.
D1 PAM – potentiators of human D1 dopamine receptor; P21728; hit rate 0.036% among 360,000; potentiation, % at 10 µM; HEK293 TREx D1 cells, calcium flux, dopamine EC20 potentiation; AID 504651; in the data active means potentiation above about 30%; further: 0% is about no effect
D1 agonist – human D1 receptor agonism; hit rate 1% among 360,000; AID 504660; activation, % at 2 µM; HEK293 T-REx D1 cells, calcium flux, agonist mode; further: 0% is about no effect
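Tetracycline-induced HEK293 TREx D1 cells, force-coupled to calcium signalling, were dye-loaded with a no-wash calcium kit. Compound was pin-added after a 10 s baseline. Fluorescence was read kinetically at 1 cycle/s for 180 s, with calcium rises flagged as agonism.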
D1 antag – blocks dopamine activation of the human D1 receptor. P21728. HEK293 TREx D1 cells, calcium flux, dopamine EC80; active compounds read low. activity change, negative = inhibition, % at 10 µM. hit rate 3.2% among 360,000; in the data active means activity change below about -30%; further: on the % scale 0 is the no-effect control and ±100 the full control effect
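Kinetic fluorescence of a calcium dye serves as the read-out. D1-expressing Hek293 Trex cells, induced overnight at 30 C, are exposed to compound for 180 s before an EC80 dopamine addition, then read 180 s further.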
TRHR ag – TRH receptor (human) agonism; hit rate 0.18% among 360,000; activation, % at 2 µM; P34981; TRHR cells, calcium flux fluo-8, FDSS agonist mode; AID 493084; further: 0% is about no effect
Target sequence (P34981 whole entry, looked up): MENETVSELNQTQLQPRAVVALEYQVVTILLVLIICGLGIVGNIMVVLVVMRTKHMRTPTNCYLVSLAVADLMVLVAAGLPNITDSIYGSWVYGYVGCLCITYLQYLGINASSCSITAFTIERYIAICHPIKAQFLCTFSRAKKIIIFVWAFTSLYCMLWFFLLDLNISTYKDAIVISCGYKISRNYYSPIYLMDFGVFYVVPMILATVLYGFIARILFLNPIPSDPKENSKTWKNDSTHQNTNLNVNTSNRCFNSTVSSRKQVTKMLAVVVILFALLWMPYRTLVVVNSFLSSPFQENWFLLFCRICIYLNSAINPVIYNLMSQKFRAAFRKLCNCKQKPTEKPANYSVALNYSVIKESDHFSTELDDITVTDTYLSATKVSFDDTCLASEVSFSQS
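TRHR-expressing cells loaded with fluo-8 calcium dye; 23 nL library compound pin-transferred, kinetic FDSS fluorescence (Ex 480/Em 530) recorded about 180 s for agonist-induced calcium release, before a 10 nM TRH EC20 addition for potentiator mode.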
TRHR PAM – TRH receptor (human) allosteric enhancement | P34981 | enhancement, % at 2 µM | hit rate 0.66% among 360,000 | AID 493056 | TRHR cells, fluo-8 calcium fluorescence, EC20 TRH enhancement; in the data active means enhancement above about 30%; further: 0% is about no effect
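TRHR-expressing cells loaded with fluo-8 calcium dye were read kinetically (ex 480/em 530) during compound addition, then stimulated with an EC20 of TRH (10 nM final). Enhancement of the Gq-mediated intracellular calcium response was scored.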
Numbers without * were called inactive; x = no result given. Unless noted, no stated cut-off is given here; in the data, active means activation above about 30%; inactive means the rest.

SMILES	D1 PAM	D1 agonist	D1 antag	TRHR ag	TRHR PAM
C=CCn1c(O)c(C(CC)=NCc2ccc3c(c2)OCO3)c(=O)[nH]c1=O	-4	2	-16	-1	6
Nc1ccc2cc(Br)ccc2c1	-3	1	-31*	0	1
COc1ccc(Cl)cc1NC(=O)CN1C(=O)CN=C(c2ccccc2)c2cc(Cl)ccc21	4	5	0	2	-1
Cc1cc(OCC(=O)N2CCN(CCc3ccccn3)CC2)cc(C)c1Cl	-1	0	8	0	9
CCOc1ccc(CN(CCc2ccc3c(c2)OCO3)Cc2cccc(C)c2)cc1	3	1	13	1	6
COc1ccc(N2C(=O)/C(=C/c3ccc(N(C)C)o3)C(=O)NC2=S)cc1	3	35*	-3	11	-1
CCC(=NCCc1c[nH]c2ccccc12)c1c(O)n(C)c(=O)n(C)c1=O	-4	11	-31*	0	-2
CC(C)(C)N1C(=O)NC(=O)/C(=C\c2ccc3c(c2)CCN3CCCCl)C1=O	-1	1	-32*	1	-1
CCCCCSc1cc(OC)c(CCN)cc1OC	1	31*	6	2	13
CCN(CC)S(=O)(=O)c1ccc(NN=C(C#N)C#N)cc1	-4	37*	-8	1	-3
CC(Cc1ccccc1)NCC(=O)Nc1cc(N(C)C)nc2ccccc12 (centres undefined)	9	-1	-50*	0	-8
Cn1c(O)c(/C=C/C=Nc2ccccc2)c(=O)n(C)c1=O	7	23	7	13	3
CCOc1ccccc1-n1c(O)c(C=Nc2ccc(N(CC)CC)cc2)c(=O)[nH]c1=O	-1	37*	10	22	-2
Fc1ccc(CCNCc2ccc(Br)cc2)cc1	4	33*	2	0	4
Cc1c(Cl)cccc1NC(=O)CN1C(=O)C(C)N=C(c2ccccc2)c2ccccc21 (centres undefined)	7	6	-7	1	2
COc1cccc(CNCCc2ccc(F)cc2)c1	-6	10	-2	4	0
O=C(C1CCCN(S(=O)(=O)c2cccc3nsnc23)C1)N1CCC2(CC1)OCCO2 (centres undefined)	9	0	-36*	1	2
COc1ccc(-c2nc3ccccc3c(=O)n2-c2ccc(OC)cc2)cc1	-1	-1	3	-1	1
COC(=O)[C@@]1(Cc2ccc(F)cc2)[C@H]2c3cc(C(=O)N(C)C)[nH]c3C[C@H]2CN1C(=O)c1ccccc1	0	3	-33*	2	4
CCOC(=O)c1cc(CC)sc1/N=C/C1C(=O)NC(=S)NC1=O	1	1	1	0	33*
CCOC(=O)c1[nH]ncc1CN1CCCC(C(=O)c2cccc(Cl)c2)C1 (centres undefined)	-12	43*	-13	1	4
CN1C(=O)C(=Cc2ccc(OCC(=O)Nc3ccccc3)cc2)C(=O)N(C)C1=O	-1	4	-34*	0	-1
CCOc1ccc(-n2c(O)c(/C=C3\C=Nc4ccccc43)c(=O)[nH]c2=O)cc1	2	32*	-5	-1	-2
COC(=O)C1=C(c2ccc(OC)c(OC)c2)C[C@@H]2CC[C@H]1N2C(=O)NC(C)C	6	-2	-42*	0	5
COc1ccc2c(c1OC)CN1CCc3cc4c(cc3C1C2)OCO4 (centres undefined)	-9	1	-80*	1	-4
SMILES	D1 PAM	D1 agonist	D1 antag	TRHR ag	TRHR PAM
Cc1ccccc1OCC(=O)N1CCN(CCc2ccccn2)CC1	1	-1	4	-1	1
O=C(C(Cc1ccccc1)NS(=O)(=O)c1cccc2nsnc12)N1CCC2(CC1)OCCO2 (centres undefined)	-3	2	4	1	-3
Cc1c(CC(=O)N2C[C@H]3C[C@@H](C2)c2cccc(=O)n2C3)c(=O)oc2cc(O)c(Cl)cc12	0	2	-47*	0	12
CC1CCC/C=C/C2CC(O)CC2C(O)/C=C/C(=O)O1 (centres undefined)	4	4	-7	1	6
CCCCc1ccc(NC(=O)c2cccn(Cc3ccc(Cl)cc3)c2=O)cc1	-1	4	12	1	2
CC(=O)c1cccc(NC(=O)N2C[C@H]3C[C@@H](C2)c2cccc(=O)n2C3)c1	-2	0	10	0	-4
Cc1ccc(N2CCN(CCc3ccccc3)CC2)cc1	-11	4	-44*	0	4
Cc1ccc(Cn2cccc(C(=O)Nc3ccc4c(c3)OCO4)c2=O)cc1	1	4	x	0	4
FC(F)(F)c1cccc(N2CCNCC2)c1	-3	4	-32*	0	0
O=C(COc1ccccc1F)N1CCN(Cc2cc(=O)n3nc(-c4ccccc4Cl)sc3n2)CC1	0	-2	10	0	-5
O=S1(=O)N(Cc2ccccc2Cl)CCCN1Cc1ccccc1Cl	3	19	-3	2	3
O=C1NC(=O)N(c2ccccc2F)C(=O)/C1=C/c1ccc(Sc2nc3ccccc3[nH]2)o1	5	116*	-10	41*	5
Cc1ncc(CN2CCCC(C(=O)c3cccc(Cl)c3)C2)s1 (centres undefined)	2	1	17	0	-3
Cc1ccc(S(=O)(=O)Nc2cc(C(=O)N3CCC4(CC3)OCCO4)ccc2N2CCCCC2)cc1	-7	3	1	0	-6
Cc1cccc(-c2nn3c(=O)cc(CN4CCN(C(=O)COc5ccc(Cl)cc5)CC4)nc3s2)c1	-2	-1	-28	-1	0
CCOC(=O)c1ccc(NC(=O)c2cccn(Cc3ccccc3F)c2=O)cc1	1	12	-5	2	-4
CC(C)(C)c1ccc(C(=O)C2CCCN(C3CCC3)C2)cc1 (centres undefined)	-3	5	-13	0	-1
Cc1ccc(-c2nc(CN3C(=O)CN=C(c4ccccc4Cl)c4cc(Cl)ccc43)c(C)o2)cc1	-2	4	-5	0	-2
Cc1cc(C)cc(N2C(=O)/C(=C\c3ccc(N4CCN(C)CC4)o3)C(=O)NC2=S)c1	-4	44*	-4	28	1
COC(=O)C1=C(c2cccc(C#N)c2)C[C@@H]2CC[C@H]1N2C(=O)NC1CC1	0	1	x	0	-1
CCOc1cccc(N2C(=O)/C(=C/c3ccco3)C(=O)NC2=S)c1	-3	-1	7	1	34*
COc1ccc(-c2nc(CN3C(=O)CN=C(c4ccccc4)c4ccccc43)c(C)o2)cc1OC	-4	4	-31*	-1	-1
Cc1ccc(C[n+]2c(-c3ccc(C)cc3)cc(-c3ccc(C)cc3)cc2-c2ccc(C)cc2)cc1	5	39*	12	0	-6
COc1cc2c(cc1OC)C(C1c3cc4c(cc3CCN1C)OCO4)OC2=O (centres undefined)	-3	1	6	1	-7

Source: PubChem (National Center for Advancing Translational Sciences (NCATS))
